A short description of test [1]: APR_HepG2_MitoticArrest_72hr: Apredica 72-hour HepG2 Assay for Mitotic Arrest (AID 2282918). The following applies: high-content imaging, actives raise or lower the signal. The gist of the method:
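Read-out is phospho-histone H3 immunofluorescence with Hoechst nuclear segmentation, imaged at 20x. Human HepG2 liver cells received ten concentrations (0.39–200 uM, final DMSO 0.5% v/v) for 72 hr before fixation. Gain or loss of signal was fitted relative to DMSO.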

Test [2] in a line: APR_HepG2_StressKinase_72hr: Apredica 72-hour HepG2 Assay for Stress Kinase (AID 2282921). Conditions: HepG2 stress kinase (phospho-c-Jun) imaging, actives raise or lower the signal. The gist of the method:
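HepG2 cells treated 72 hr with 0.39–200 uM compound, 0.5% v/v DMSO, duplicate wells. After formaldehyde fixation and Triton permeabilization, stained with anti-phospho-c-Jun (1:500) and Cy3 secondary, imaged at 20x. Fitted in both directions against DMSO.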

A short description of test [3]: APR_HepG2_StressKinase_24hr: Apredica 24-hour HepG2 Assay for Stress Kinase (AID 2282922). Conditions: HepG2 stress kinase (phospho-c-Jun) imaging, actives raise or lower the signal. The essentials: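 HepG2, 24 hr dosing, 0.39–200 uM in duplicate, 0.5% DMSO; formaldehyde fix (3.7%), 0.5% Triton X-100; anti-phospho-c-Jun + Cy3 secondary, Hoechst counterstain; ArrayScan imaging; bidirectional curve fit vs DMSO baseline.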

A short description of test [4]: APR_HepG2_p53Act_72hr: Apredica 72-hour HepG2 Assay for p53 Activation (AID 2282923).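 Also: average cellular p53 protein immunofluorescence intensity in HepG2 cells.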 The following applies: high-content imaging, actives raise or lower the signal. The gist of the method: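 HepG2 cells exposed 72 h to 0.39–200 uM in 0.5% DMSO, duplicates. Fixed, permeabilized cells immunostained for p53 (Cy5) with Hoechst; imaged at 20x, fluorescence analyzed bidirectionally against DMSO.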

A short description of test [5]: APR_HepG2_MitoMass_72hr: Apredica 72-hour HepG2 Assay for Mitochondrial Mass (AID 2282924).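 Also: MitoTracker Red CMXRos stain intensity per cell imaged as mitochondrial mass.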 Conditions: high-content imaging, actives raise or lower the signal. The gist of the method:
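HepG2, 72 hr cmpd, 10 conc 0.39–200 uM in dup, DMSO 0.5% v/v. MitoTracker Red CMXRos 250 nM 30 min pre-fix; formaldehyde 3.7% fix 30 min RT. HCS imaging, gain/loss fit vs DMSO.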

A short description of test [6]: ATG_CRE_CIS: Attagene CIS-FACTORIAL HepG2 Assay for human cAMP Responsive Element (CRE) binding protein 3 (AID 2282926). Conditions: HepG2 CRE cis-reporter, Attagene multiplexed mRNA; actives raise or lower the signal. The gist of the method:
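Human liver HepG2, transient MRTU transfection, 24 h compound exposure. Total RNA → oligo(dT) RT → PCR → 6-FAM primer extension → HpaI cut → CE. Activity called both directions vs DMSO.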

Test [7] in a line: ATG_CMV_CIS: Attagene CIS-FACTORIAL HepG2 Assay for human CMV (Internal Marker) (AID 2282928).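 Also: endpoint acts as a background internal control marker rather than a target.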 The following applies: HepG2 CMV promoter reporter, transcription factor profiling; actives raise or lower the signal. The gist of the method:
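After transient transfection of HepG2 with reporter transcription units driven by cis-regulatory promoters, cells receive test chemical for 24 h. Labeled reporter amplicons, digested with HpaI, are sized and quantified by capillary electrophoresis against DMSO.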

The target of test [8] is CCAAT/enhancer-binding protein beta (Homo sapiens) (UniProt P17676). The test can be described thus: ATG_C_EBP_CIS: Attagene CIS-FACTORIAL HepG2 Assay for human CCAAT/Enhancer Binding Protein (C/EBP) beta (AID 2282927). The following applies: HepG2 Attagene cis-factorial transcription factor reporter; actives raise or lower the signal. The gist of the method:
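Endogenous C/EBPb-driven reporter transcripts measured in transfected human HepG2 cells at 24 h via RT-PCR and capillary electrophoresis of labelled fragments. Activity fitted in both directions relative to DMSO baseline.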

The nature of test [9]: APR_HepG2_NuclearSize_72hr: Apredica 72-hour HepG2 Assay for Nuclear Size (AID 2282925). Conditions: high-content imaging, actives raise or lower the signal. The gist of the method:
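HepG2; cpd 0.39–200 uM, 10 conc, duplicate; 72 h; DMSO 0.5% v/v; fix 3.7% formaldehyde 30 min RT; Triton permeabilization; Hoechst 2 ug/mL; HCS imaging 20x; nuclear diameter; gain/loss fit vs DMSO.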

“And” between values parts separate entries of the source, which are not always exact repeats. Equal entries are not always repeated. More than one record can exist for a structure, and the calls need not agree. The source made the active and inactive calls. The calls were made as follows: active = hit-call score of the fitted dose curve at least 0.9, where 1 is the maximum; inactive = score below 0.9.

Sequence of CCAAT/enhancer-binding protein beta (Homo sapiens) (P17676 whole entry, looked up, the tested form may be a part): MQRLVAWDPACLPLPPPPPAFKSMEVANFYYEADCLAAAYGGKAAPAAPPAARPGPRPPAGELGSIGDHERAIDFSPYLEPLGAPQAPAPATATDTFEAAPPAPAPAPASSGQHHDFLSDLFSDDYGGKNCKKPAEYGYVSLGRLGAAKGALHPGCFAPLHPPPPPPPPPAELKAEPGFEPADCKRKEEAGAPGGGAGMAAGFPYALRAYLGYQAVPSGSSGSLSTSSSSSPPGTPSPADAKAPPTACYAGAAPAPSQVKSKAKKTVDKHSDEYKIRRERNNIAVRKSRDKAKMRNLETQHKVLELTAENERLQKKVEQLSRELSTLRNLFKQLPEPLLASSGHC

As for `O=C(CCCN1CCC(O)(c2ccc(Cl)cc2)CC1)c1ccc(F)cc1`, the AC50 (usually the concentration giving half of the maximal activity seen) in test [1] is 19.8 µM (active); in test [2], 42.5 µM (active); in test [3], 103 µM (active); in test [4] it was 37.3 µM (active); in test [5], 30.8 µM (active); in test [6] it was 52.9 µM (active). The AC50 in test [7] is 49.7 µM (active).

For `O=C(NCc1ncc(C(F)(F)F)cc1Cl)c1c(Cl)cccc1Cl`, the result in [6] and in [8] was inactive.

Turning to `OCC(CO)(CBr)CBr`, the molecule was called inactive in [2], in test [3], in test [9], in [6], in test [8] and in test [7].

Regarding `CNNCc1ccc(C(=O)NC(C)C)cc1`, in test [6], the outcome was inactive.

Regarding `O=C(F)C(F)(F)C(F)(F)C(F)(F)C(F)F`, the result in test [6] and in [8] was inactive.

With `O=CC(F)(F)C(F)(F)C(F)(F)F`, the molecule was classed as inactive in [6], in [8] and in [7].

Take `CCCC=O`: the call in [6], in [8] and in test [7] was inactive.

With `COC1=CC(=O)C[C@@H](C)[C@]12Oc1c(Cl)c(OC)cc(OC)c1C2=O`, the AC50 in test [6] is 130 µM (active). The result in test [8] was inactive.

Consider `COC(=O)C(F)(F)C(F)(F)C(F)(F)C(F)(F)C(F)(F)F`, for which the molecule was classed as inactive in test [6], in test [8] and in [7].

In the case of `Cc1ccccc1OCC(=O)O`, the result in test [6], in test [8] and in test [7] was inactive.

Take `CCC(=O)C=Cc1ccc(OC)cc1`: the outcome in [6] and in [8] was inactive.

Take `C=CC(=O)OCCC(F)(F)C(F)(F)C(F)(F)C(F)(F)C(F)(F)C(F)(F)F`: the outcome in test [6] and in [8] was inactive.

As to `CC(=O)Nc1ccc(S(N)(=O)=O)cc1`, the molecule was classed as inactive in test [6], in test [8] and in [7].

As for `c1ccc2c(c1)CCC2`, the molecule was called inactive in test [6], in [8] and in [7].

For the molecule `Cc1ccc(S(=O)(=O)O)cc1`, the result in [6] and in test [8] was inactive.

For `O=S(=O)(O)C(F)(F)C(F)(F)C(F)(F)C(F)(F)C(F)(F)C(F)(F)C(F)(F)C(F)(F)C(F)(F)C(F)(F)F`, the molecule was classed as inactive in test [6], in test [8] and in [7].

Consider `CC1CCC(CO)CC1` (stereo not given), for which the call in test [6], in test [8] and in test [7] was inactive.

Consider `CC(C)C=O`, for which the result in test [6] and in test [8] was inactive.

In the case of `CCC(=O)O`, the outcome in test [6], in [8] and in [7] was inactive.

For the molecule `CC(C)[C@@H]1CC[C@@H](C)C[C@H]1O`, the outcome in [6], in test [8] and in test [7] was inactive.

`CCOCCOCC`: the result in [6] and in [8] was inactive.

Regarding `O=C(O)C(F)(F)OC(F)(F)C(F)(F)OC(F)(F)C(F)(F)OC(F)(F)C(F)(F)C(F)(F)C(F)(F)F`, the AC50 in test [6] was 37.7 µM (active) and 27.1 µM (active). For the same molecule, the outcome in test [8] was inactive.

On to `COc1ccccc1NC(=O)c1cc2ccccc2cc1O`, for which the AC50 in test [6] was 31.6 µM (active). Further, in test [8], the result was inactive.

With `O=C(O)CCC(F)(F)C(F)(F)C(F)(F)C(F)(F)C(F)(F)C(F)(F)F`, the molecule was called inactive in test [6] and in [8].

Take `CC[N+](CC)(CC)Cc1ccccc1`: the result in test [6] and in test [8] was inactive.

For `O=S(=O)(c1ccc(OCc2ccccc2)cc1)c1ccccc1O`, the AC50 in [6] is 14.9 µM (active); in test [8], 23.1 µM (active); in test [7], 51.6 µM (active).

Turning to `FC(F)=C(F)C(F)(F)C(F)(F)C(F)(F)C(F)F`, the result in [6] and in [8] was inactive.

Regarding `c1cc[nH]c1`, the outcome in test [6] and in [8] was inactive.

With `CC(C)(C)C1CCCCC1O` (stereo not given), the outcome in test [6], in test [8] and in [7] was inactive.

As for `CCCCCCCCCCCCOC(=O)c1cc(O)c(O)c(O)c1`, the outcome in test [6], in test [8] and in test [7] was inactive.

`COc1cccc(O)c1`: the molecule was called inactive in test [6], in test [8] and in test [7].

On to `CC1CNCC(C)O1` (stereo not given), for which the molecule was called inactive in [6], in [8] and in test [7].

On to `CCCCCCCCCCCCCCCCCC[N+](C)(C)Cc1ccccc1`, for which the outcome in test [6] and in [7] was inactive. In [8], the AC50 was 75.8 µM (active).

As to `O=C(O)c1cccc(C(=O)O)n1`, the molecule was called inactive in [6] and in [8].

As for `Oc1ccc(Cc2ccccc2O)cc1`, the molecule was called inactive in [6], in [8] and in test [7].

Turning to `O=C1OC(=O)c2cc(-c3ccc4c(c3)C(=O)OC4=O)ccc21`, the result in [6] and in test [8] was inactive.

For the molecule `Cc1cccc2c1ccc1ccccc12`, the result in [6], in [8] and in test [7] was inactive.

As to `FC(F)(F)C1(F)C(F)(F)C(F)(F)C(F)(F)C(F)(C(F)(F)F)C1(F)F` (stereo not given), the result in test [6] and in test [8] was inactive.

As to `CCOC(C)=O`, the molecule was classed as inactive in test [6], in [8] and in test [7].

Regarding `O=C(O)CN(CCCN(CC(=O)O)CC(=O)O)CC(=O)O`, the molecule was called inactive in test [6] and in [8].

For `Cc1cc(C(C)(C)C)c(O)c(C(C)(C)C)c1`, the outcome in test [6] and in test [8] was inactive. Further, the AC50 in test [8] is 14.6 µM (active); in test [7], 25.3 µM (active) and 60 µM (active).

In the case of `Oc1c(Cl)cc(Cl)cc1Sc1cc(Cl)cc(Cl)c1O`, the molecule was called inactive in test [6] and in test [8].

As for `CCN(CCC#N)c1ccccc1`, the call in test [6], in test [8] and in [7] was inactive.

Turning to `CCCCCCCC(OC)OC`, the molecule was classed as inactive in [6], in test [8] and in test [7].

Turning to `NNc1nc(-c2ccc([N+](=O)[O-])cc2)cs1`, the call in test [6], in test [8] and in [7] was inactive.

For the molecule `Cc1ccccc1C(OCCN(C)C)c1ccccc1` (stereo not given), the molecule was called inactive in test [6], in test [8] and in test [7].
